# Results: PubChem BioAssay (NCATS)
# Records with an inconclusive call do not appear. A call without a number means that no potency is given here. The source made the active and inactive calls. Calls follow the shape of the dose curve; as a rule, active = well fitted inhibition curve with a large enough effect; inconclusive = small, poorly fitted or top-dose-only effect; inactive = no such curve, though single readings can be large or run the other way.
# Target: Retinaldehyde dehydrogenase 3 (Homo sapiens) (UniProt P47895)
# Experiment: qHTS for Inhibitors of the Aldehyde Dehydrogenase Family (ALDH1A3) Primary screen (AID 2061315)
# Settings: ALDH inhibition qHTS; series mostly up to 56 µM
row,SMILES,Potency
1,c1nc(NCCCN2CCOCC2)c2cc(-c3ccc4c(c3)OCO4)ccc2n1,inactive
2,Cc1cc(/C=C2/C(=O)Nc3ccccc32)cc(C)c1O,inactive
3,COc1cccc(NS(=O)(=O)c2ccc3c(c2)CCC(=O)N3)c1,inactive
4,C[C@@H](NC(c1ccc(F)cc1)c1ccc2cccnc2c1O)c1ccccc1 (stereo partly drawn),inactive
5,CC(=O)Nc1sc2c(c1-c1ccc(C(N)=O)cc1)CCNC2,inactive
6,O=C(NC1CCCc2c1cnn2-c1ccc(F)cc1F)c1ccn[nH]1 (stereo not drawn),inactive
7,COC(=O)c1cc2c(C(F)(F)F)cc(-c3ccccc3)cc2n1O,inactive
8,CNC(=O)c1cnn2c(C)cc(C)nc12,inactive
9,Cc1cccc(-n2cnc3cc(C(=O)NC4CCCC4)ccc32)c1,inactive
10,COc1cccc(C2C(C#N)=C(NC(=O)NCc3ccccc3)Oc3ccc4ccccc4c32)c1 (stereo not drawn),inactive
11,CC(=O)OC1CC2C3(C)CCC(OC(=O)CC(=O)O)C(C)(C)C3CCC2(C)C2(C)CCC(C3(C)CCC(=O)O3)C12 (stereo not drawn),inactive
12,Cc1cc(NS(=O)(=O)c2cc3c(cc2F)NC(=O)CC3)ccc1Cl,inactive
13,Cc1cc2c(s1)c1cnn(Cc3cccc(C(F)(F)F)c3F)c(=O)c1n2C,inactive
14,O=C1CCCC2=C1C(c1[nH]ncc1Cl)NC(=NCc1cccs1)N2 (stereo not drawn),inactive
15,CC(=O)NC(c1cccs1)c1cc(F)c2cccnc2c1O (stereo not drawn),inactive
16,Cc1ccc(NS(=O)(=O)c2cc3c(cc2F)NC(=O)CC3)cc1C,inactive
17,c1nc(NCC2CCCO2)c2ccc(-c3ccc4c(c3)OCO4)cc2n1 (stereo not drawn),inactive
18,C=C1C(=O)O[C@@H]2C[C@H](C)[C@@H]3CC(=O)[C@H](O)[C@@]3(C)C[C@H]12,inactive
19,CCC1(CC)CCN(C(=O)CC(c2ccc3c(c2)OCO3)c2c(O)cc(OC)cc2OC)C1 (stereo not drawn),inactive
20,COc1ccc(C2Nc3ccccc3C(=O)N2Cc2ccccc2OC)cc1COc1c(C)cc(NC(C)=O)cc1C (stereo not drawn),inactive
21,CCCCC1CCC(C(=O)Nc2ccc(S(=O)(=O)Nc3nccs3)cc2)CC1 (stereo not drawn),inactive
22,CCCN(CCC)C(=O)C(CCC(=O)OCCCN1CCN(CCOC(=O)Cc2c(C)n(C(=O)c3ccc(Cl)cc3)c3ccc(OC)cc23)CC1)NC(=O)c1ccccc1 (stereo not drawn),inactive
23,COc1ccc2c(c1)Oc1ncn(CCN3CCOCC3)c(=N)c1C2c1ccc(OC)c(OC)c1 (stereo not drawn),inactive
